High-throughput results: PubChem BioAssay, National Center for Advancing Translational Sciences (NCATS)
Tau fibril ThT – tau fibrillization inhibition (ThT binding); P10636; recombinant tau K18 P301L, heparin-induced fibrillization, ThT fluorescence; Potency, µM (highest dose often 57.4 µM), most hits filed as inhibitors; actives 2.1% (n = 270,000); AID 1460; note: nearly all actives have a fitted effect of over 55% in size
Target sequence (P10636 561-689 P618L limits assumed): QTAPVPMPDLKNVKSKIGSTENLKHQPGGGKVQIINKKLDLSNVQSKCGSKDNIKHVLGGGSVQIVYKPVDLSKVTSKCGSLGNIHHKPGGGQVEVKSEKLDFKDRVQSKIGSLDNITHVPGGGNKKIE
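In this qHTS, human K18 P301L tau is incubated with compound and heparin for 6 hr at 37 C, and Thioflavin T fluorescence then reports fibril load.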
GoLoco inh red – RGS12 GoLoco-Gai1 interaction inhibition. Potency, µM (doses to about 61.6 µM), hits mostly inhibitors. AID 880. actives 0.44% (n = 230,000). Gai1:RGS12 GoLoco peptide FP, rhodamine, 10 min; active = well fitted inhibition curve with a large enough effect, not every such curve was filed as active; inactive = no such curve, though single readings can be large or run the other way; note: nearly all actives have a fitted effect of over 30% in size
JMJD2E inh – JMJD2E (human) inhibition | JMJD2E catalytic domain, FDH-coupled NADH fluorescence (FDH is formaldehyde dehydrogenase) | Potency, µM (series often up to 57.1 µM), usual class: inhibitors | actives 1.6% (n = 230,000) | AID 2147; active = well fitted inhibition curve with a large enough effect, not every such curve was filed as active; inconclusive = small, poorly fitted or top-dose-only effect, or another doubt; inactive = no such curve, though single readings can be large or run the other way; note: nearly all actives have a fitted effect of over 50% in size
Target sequence (B2RXH2 1-337 limits assumed): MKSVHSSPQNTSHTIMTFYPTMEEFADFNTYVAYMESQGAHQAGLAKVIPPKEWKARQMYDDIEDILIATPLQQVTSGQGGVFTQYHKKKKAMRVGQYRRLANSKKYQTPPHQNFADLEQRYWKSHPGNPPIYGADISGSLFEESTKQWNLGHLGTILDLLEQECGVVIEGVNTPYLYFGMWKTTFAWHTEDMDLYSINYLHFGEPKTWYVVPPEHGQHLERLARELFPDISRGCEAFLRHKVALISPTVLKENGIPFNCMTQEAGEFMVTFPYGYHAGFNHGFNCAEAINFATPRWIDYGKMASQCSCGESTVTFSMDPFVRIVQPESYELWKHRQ
Tau FP inhib – inhibitors of human tau fibril formation | P10636 | K18 P301L tau heparin fibrillization, Alexa594 FP, 6 h | Potency, µM (titrated, usually from 57.7 µM), actives largely listed as inhibitors | actives 0.39% (n = 280,000) | AID 1468; note: nearly all actives have a fitted effect of over 55% in size
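Human K18 P301L fragment (15 uM unlabeled plus 0.24 uM Alexa 594-labeled) in 100 mM sodium acetate pH 7 with compound, aggregation induced by 20 uM heparin for 6 hr at 37 C. ThT (30 uM) added for 1 hr, then Alexa 594 FP read.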
Tau fluor cs – counter-screen for tau fibril formation inhibitors. tau K18 P301L Alexa594 fluorescence, heparin fibrillization. Potency, µM (series often up to 57.7 µM). actives 0.93% (n = 280,000); note: nearly all actives have a fitted effect of over 55% in size
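Human tau K18 P301L (15 uM unlabeled, 0.24 uM Alexa 594-labeled) in 100 mM sodium acetate pH 7 with 20 uM heparin, 6 hr at 37 C. ThT 30 uM added, 1 hr ambient; Alexa 594 FP and total fluorescence read at 555/632 nm.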
Hits are given with their value; i = inactive; ? = inconclusive; nt = no result given; [ ] = another dose, or the depositor's remark. An excerpt weighted towards active compounds, which were near 3.4% of everything screened. Unless noted, calls come from the whole dose curve; as a rule, active = well fitted curve in the direction sought with a large enough effect; inconclusive = small, poorly fitted or top-dose-only effect, or another doubt; inactive = no such curve, though single readings can be large; an effect the other way counts as inactive or inconclusive.

SMILES	Tau fibril ThT	GoLoco inh red	JMJD2E inh	Tau FP inhib	Tau fluor cs
Cc1cccc(-n2c(=O)c3c(c4cc(C)ccc4n3C)n(CC(=O)NCCC3=CCCCC3)c2=O)c1	i	nt	nt	i	i
O=C1c2ccccc2C(=O)N1CCSc1ncn[nH]1	i	i	i	i	i
BrC(=C\c1ccccc1)/C=N/N1CCN(c2ccccc2)CC1	20µM	i	i	?	?
COc1cc(/C=C(\C#N)c2nc3ccccc3[nH]2)cc(OC)c1O	7.08µM	i	i	?	?
COc1ccccc1NC(=O)Cn1cc(C(=O)c2ccncc2)c(=O)c2cc(C)ccc21	i	nt	nt	i	i
O=C(N/N=C/c1ccc(Cl)cc1Cl)c1cccc(F)c1	?	i	i	i	i
Cc1ccc(NC(=O)C(=O)NCC(c2ccc3c(c2)OCO3)N2CCN(C)CC2)c(C)c1 (stereo not drawn)	i	nt	nt	i	i
Cc1ccccc1N=Nc1ccc(O)c2ncccc12	?	i	i	i	i
CCS(=O)(=O)c1nn2c(N)c(/C=C3/C=CC(=O)C(OC)=C3)c(=O)nc2s1	?	i	i	i	i
CC1CC(=O)c2c(cc3c(-c4c(O)cc(O)c5c(O)c6c(cc45)OC(C)CC6=O)c(O)cc(O)c3c2O)O1 (stereo not drawn)	?	i	8.9µM	?	?
Cc1ccc(S(=O)(=O)N(C(=O)c2ccncc2)c2ccc(OC(=O)c3ccncc3)c3ccccc23)cc1	25µM	i	16µM	?	?
O=C(C[n+]1ccccc1)c1ccc(NC(=O)c2ccccc2)cc1	i	i	i	i	i
O=C(NCc1ccco1)c1cc(-c2cccs2)nc2ccccc12	i	i	?	i	i
COc1cc(/C=C2\C(=O)N(c3ccc(NC(C)=O)cc3)N=C2c2ccccc2)ccc1O	?	i	i	i	?
N#C/C(=C\C1=C(N2CCOCC2)C(=C/c2cccc([N+](=O)[O-])c2)/CC1)C(=O)Nc1ccccc1F	2.24µM	i	i	?	i
CC1(C)CC(=O)C2=C(C1)c1c(ccc3ccccc13)NC2c1cc([N+](=O)[O-])cc([N+](=O)[O-])c1O (stereo not drawn)	11µM	i	i	?	?
CC1CN(C(=O)N2CCC(C(=O)NCCC3=CCCCC3)CC2)c2cc(Cl)ccc2O1 (stereo not drawn)	i	nt	nt	i	i
COc1cccc(C(=O)/C=C/Nc2cc(C)ccc2O)c1	3.55µM	i	?	i	15.8µM[quencher]
CCCCn1nnnc1SCC(=O)Nc1ccc(F)cc1	i	i	i	i	i
Cc1csc2nc(-c3cccc(NC(=O)C(C)C)c3)cn12	i	nt	nt	i	i
CCn1c(C)nc2cc(C(=O)N=Nc3c(O)[nH]c4c(C)cc(C)cc34)ccc21	7.08µM	i	i	i	i
CC1=CC(C)(C)n2c(O)c(N=N)c3c(C)ccc1c32	i	i	i	i	i
COc1cccc(NC(=O)CSc2nc3ccc(NC(=O)c4ccco4)cc3s2)c1	i	nt	nt	?	16µM[quencher]
CCOc1ccccc1CNC(=O)c1cccc(NC(=O)c2nsc3ccccc23)c1	i	nt	nt	i	i
COc1ccc(/C=C/C(=O)N2CCC(c3nc4ccccc4o3)CC2)cc1OC	i	nt	nt	i	i
SMILES	Tau fibril ThT	GoLoco inh red	JMJD2E inh	Tau FP inhib	Tau fluor cs
Cc1ccc(NC(=O)c2sc3nc(-c4ccc(F)cc4)ccc3c2N)cc1F	?	nt	nt	i	?
Cc1ccc(NC(=O)CSc2nc3ccc(Br)cc3[nH]2)c(C)c1	i	nt	nt	22µM	?
O=C(NN1C(=O)/C(=C/C=C/c2ccco2)SC1=S)c1ccncc1	nt	i	20µM	?	?
Nc1ccc2nc(-c3ccccc3)[nH]c2c1	?	i	?	i	i
CCc1ccc(S(=O)(=O)N2CC(=O)Nc3ccccc32)cc1	i	i	i	i	i
COc1ccc(C(NC(=O)C(C)C)c2ccc3cccnc3c2O)cc1 (stereo not drawn)	nt	i	28µM	i	i
CCCCc1nn2c(=O)cc(COC(=O)c3cccc(Cl)c3)nc2s1	?	nt	nt	i	i
CC(C)c1ccccc1NC(=O)CNCCc1ccc(C(F)(F)F)cc1	i	i	3.2µM	i	i
CCOC(=O)c1cc(C)n(CC2CCC(C(=O)Nc3cc(OC)cc(OC)c3)CC2)c1C (stereo not drawn)	i	nt	nt	i	i
COc1ccc(C2=CC3=C(Br)C(=O)C(C)(OC(=O)c4ccc(Cl)nc4)C(=O)C3=CO2)cc1 (stereo not drawn)	28.2µM	i	i	?	?
COc1ccc(N2CCN(C(=O)Cc3c(C(=O)O)c(C)cn3C)CC2)cc1	i	nt	nt	i	i
CCOC(=O)N1CCN(c2ncnc3c2[nH]c2ccc(F)cc23)CC1	?	i	?	i	i
O=C(O)c1ccc(N/N=C/C=C/c2ccccc2[N+](=O)[O-])cc1	13µM	i	i	i	i
O=C(O)c1cccc(Cl)n1	i	i	i	i	i
COC(=O)c1c(C)sc(-c2c(-c3ccc4c(c3)OCCO4)[nH]c3[nH]c(=O)[nH]c(=O)c23)c1O	?	nt	nt	?	20µM[quencher]
COc1ccc(N(CC(=O)N2CCCCC2)S(=O)(=O)c2ccc(OC)c(OC)c2)cc1	i	nt	nt	?	i
CCCC(=O)Nc1ccc2nc(SCC(=O)Nc3ccc(N4CCOCC4)c(Cl)c3)sc2c1	?	4.5µM	i	i	14µM[quencher]
COC(=O)c1c(SCC(=O)Nc2ccccc2OC)[nH]c2ccccc2c1=O	14.1µM	nt	nt	i	?
O=[N+]([O-])c1ccc2c(c1N1CCCCC1)=NC1(CCCCC1)[N+]=2[O-]	13µM	i	i	?	?
CCCCn1nnnc1SCC(=O)Nc1ccc(N(C)C)cc1	?	10µM	i	i	i
O=C(COC(=O)c1cnccn1)c1ccc([N+](=O)[O-])cc1	16µM	i	i	?	i
COc1ccc(Nc2nnc(-c3cc4c(ccc5ccccc54)oc3=O)s2)cc1	5µM	nt	nt	i	?
CCN(CC)c1ccc(-n2cc3c(=O)n(C)c(=O)n(C)c3c2)cc1	5.01µM	i	?	i	?
COc1cc(/C=N/N=C2/C(=O)Nc3ccccc32)ccc1O	11µM	i	i	i	?
COc1ccnc(CSC(N)=Nc2ccccc2OC)c1	31.6µM	i	i	?	i
SMILES	Tau fibril ThT	GoLoco inh red	JMJD2E inh	Tau FP inhib	Tau fluor cs
N#Cc1ccc(NC(=O)Nc2ccc(Oc3ccc(NC(=O)Nc4ccc(C#N)cc4)cc3)cc2)cc1	?	i	?	?	7.9µM[quencher]
CCN(C(=O)c1cc(S(=O)(=O)N2CCc3ccccc32)cn1C)c1cccc(C)c1	i	nt	nt	i	i
COC(=O)CCc1nc2ccccc2[nH]c1=O	i	i	?	i	i
C[N+]1(CC(=O)OCCCC2CCCCC2)CCCC1	i	i	i	i	i
C=CCNC(=O)c1ccc([N+](=O)[O-])c(Cl)c1	i	i	i	i	i
COc1ccccc1N=Cc1c(C)[nH]n(-c2ccc(C)cc2C)c1=O	i	i	?	i[2.34 µM]	i[2.34 µM]
Cc1ccc(C2CC(=O)N3CN(Cc4ccco4)CSC3=C2C#N)cc1 (stereo not drawn)	25.1µM	i	i	?	i
Oc1nc(Nc2cccc(Cl)c2)sc1/C=C1\C=Nc2ccccc21	6.3µM	nt	i	?	5µM[quencher]
